Test results reported in PubChem BioAssay.
Where “and” joins values, the source holds several entries; their conditions need not be identical. Identical values can stand only once. Calls of active or inactive are those of the source. Unless noted, no stated cut-off is given here; in the data, active means nuclear beta-catenin stimulation mostly above about 4.2% (no sharp cut-off); inactive means mostly below about 10%.

assay: P. berghei load reduction in hepatocytes – cell-based, HepG2, luciferase luminescence, HepG2 viability, primary screen (AID 624349; in the data active means parasite load remaining mostly below about 12%, no sharp cut-off; inactive means mostly above about 10%;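 further: 100% = mean of DMSO negative control wells on the same plate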); conditions: P. berghei liver stage in HepG2, luciferase luminescence, concentration not given here; parasite load remaining: stronger effect = lower value; viability: measured here: HepG2 viability without parasites

Compound | viability | parasite load remaining
COP(=S)(OC)Oc1ccc(Sc2ccc(OP(=S)(OC)OC)cc2)cc1 | 137% | 25% (inactive)
CN(C)C(=S)SSC(=S)N(C)C | 84.1% and 106% | 69.7% (inactive) and -0.72% (inactive)
CN1C[C@H](CNC(=O)OCc2ccccc2)C[C@@H]2c3cccc4c3c(cn4C)C[C@H]21 | 74.4% and 69.2% | 77.5% (inactive) and 64.4% (inactive)

assay: Wnt pathway potentiators raising nuclear beta-catenin – imaging, WNT3A-conditioned medium, mouse C2C12, NPC library, primary screen (AID 1117326); conditions: at 10 µM, stronger effect = higher value; further: reference of the scale not given here

Compound | nuclear beta-catenin stimulation
O=C1NCN(c2ccccc2)C12CCN(CCCOc1ccc(F)cc1)CC2 | 0.4% (inactive)
Fc1cc(Br)ccc1CBr | -0.7% (inactive)
ClC1=C(Cl)C2(Cl)C(CBr)CC1(Cl)C2(Cl)Cl (stereo not given) | 1.7% (inactive)
C=CCN1CC[C@]23CCCC[C@H]2[C@H]1Cc1ccc(O)cc13 | 3.5% (inactive)
COP(=S)(OC)Oc1ccc(Sc2ccc(OP(=S)(OC)OC)cc2)cc1 | 5.7% (inactive)
CC1(C)[C@H](C=C(Cl)Cl)[C@@H]1C(=O)OCc1c(F)c(F)cc(F)c1F | -2.8% (inactive)
CN(C)C(=S)SSC(=S)N(C)C | 68.4% (active)
CN1C[C@H](CNC(=O)OCc2ccccc2)C[C@@H]2c3cccc4c3c(cn4C)C[C@H]21 | 53.7% (active)
COc1ccc2c(c1OC)C(=O)O[C@H]2[C@@H]1c2cc3c(cc2CCN1C)OCO3 | -0.8% (inactive)
CCOC(=O)C=C(C)C=CC[C@@H](C)CCCC(C)C | 0.8% (inactive)
COC(=O)C(Cl)C(=O)OC | 0.3% (inactive)
COCC(C)N(C(=O)CCl)c1c(C)csc1C (stereo not given) | 0.5% (inactive)
c1ccc2c(c1)Sc1ccccc1N2CC1CN2CCC1CC2 (stereo not given) | 50.9% (active)
COc1cccc2c1C(=O)c1c(O)c3c(c(O)c1C2=O)C[C@@](O)(C(=O)CO)CC3OC1CC(N2CCOC(OC)C2)C(O)C(C)O1 (stereo not given in full) | 13.6% (active)
